This note sets out measurements from PubChem BioAssay (Tox21).

A short description of assay [1]: qHTS assay for small molecule agonists of the p53 signaling pathway (AID 651631; calls by dose curve; note: nearly all actives have a fitted effect of over 15% in size). The method in brief: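 p53RE-bla HCT-116 cells; compounds 16 h, 37 °C; LiveBLAzer B/G FRET substrate 2 h RT; fluorescence intensity read-out, qHTS format.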
Assay [2] in a line: qHTS assay for small molecules that induce genotoxicity in human embryonic kidney cells expressing luciferase-tagged ATAD5 (AID 651632). Note: nearly all actives have a fitted effect of over 15% in size. The method in brief:
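Luminescent reporter readout, HEK293T ATAD5-luc line: 16 hr drug exposure (37C, 5% CO2) followed by Amplite, 30 min RT.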

A short description of assay [3]: qHTS assay for small molecule agonists of the p53 signaling pathway - cell viability (AID 651633; calls by dose curve;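 note: p53RE-bla HCT reporter cells with a stable beta-lactamase p53 reporter; series mostly up to about 83 µM; nearly all actives have a fitted effect of over 30% in size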). In outline: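 p53RE-bla cells, seeded at 4,000 per well and rested 5 h at 37 C/5% CO2, received compounds in DMSO for 16 h at 37 C. CellTiter-Glo was then added, and luminescence was read after 30 min at room temperature to gauge cytotoxicity.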
Assay [4] is described as follows: qHTS assay for small molecules that induce genotoxicity in human embryonic kidney cells expressing luciferase-tagged ATAD5 - cell viability (AID 651634; calls by dose curve; note: nearly all actives have a fitted effect of over 25% in size). In outline:
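Viability read: CellTiter-Fluor fluorescence, 30 min at 37C. Cells: HEK293T, luciferase-tagged ATAD5. Exposure: 15.5 hr, 37C, 5% CO2, compound or DMSO vehicle.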

Assay [5] is described as follows: qHTS assay for small molecule disruptors of the mitochondrial membrane potential - cell viability (AID 720634; calls by dose curve; note: nearly all actives have a fitted effect of over 20% in size; note: potency is the fitted concentration of half-maximal effect). In outline: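 HepG2, 1 hr compound, 37 C. ATP luminescence via CellTiter-Glo, 30 min RT, same well as m-MPI.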
Assay [6] in a line: qHTS assay for small molecule disruptors of the mitochondrial membrane potential (AID 720635). Note: potency is the fitted concentration of half-maximal effect. In outline:
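HepG2 cells (2,000/well) attached overnight at 37C, then took compound for 1 hr at 37C, 5% CO2. Mito-MPS dye was added for 30 min; fluorescence was read at 490/535 nm (monomers) and 540/590 nm (aggregates).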

Assay [7] is described as follows: qHTS assay to test for compound auto fluorescence at 590 nm (red) in HepG2 cells (AID 720674). In outline:
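Rose Bengal sodium served as the red fluorophore standard. HepG2 monolayers (overnight attachment, MEM with 10% FBS) were exposed to test compounds for 1 hr at 37 C and read at Ex 540/Em 590 nm.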

Assay [8] in a line: qHTS assay to test for compound auto fluorescence at 535 nm (green) in HepG2 cells (AID 720675).
A short description of assay [9]: qHTS assay to test for compound auto fluorescence at 460 nm (blue) in HEK293 cells (AID 720678). In outline: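 After cell attachment (4-5 hr, 37C), compounds were pinned onto HEK293 monolayers in 10% dialyzed FBS medium. The blue channel (405/460 nm) was read following overnight culture. Equivalency was calculated against triamterene.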
A short description of assay [10]: qHTS assay to test for compound auto fluorescence at 590 nm (red) in HEK293 cells (AID 720679). The method in brief: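 Plates of HEK293 cells (10% dialyzed FBS) are treated with 23 nL compound or DMSO vehicle after a 4-5 hr attachment period, incubated overnight at 37C, and read for red fluorescence at 540/590nm.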
Assay [11] in a line: qHTS assay to test for compound auto fluorescence at 535 nm (green) in HEK293 cells (AID 720680).
Assay [12] can be described thus: qHTS assay to test for compound auto fluorescence at 460 nm (blue) in HEK293 cell free culture (AID 720681). The method in brief:
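Test compounds were pinned into cell-free culture medium (DMEM with 10% FBS) and fluorescence was read directly at Ex/Em 405/460 nm. Signals were expressed as fluorescence equivalents of triamterene, with DMSO vehicle as control.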

Assay [13] in a line: qHTS assay to test for compound auto fluorescence at 535 nm (green) in HEK293 cell free culture (AID 720682). The method in brief:
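Cell-free medium (DMEM, 10% FBS) receives compound or DMSO by pintool. Plate read directly at Ex 485/Em 535 nm. Signal converted to fluorescein equivalency.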

Assay [14] can be described thus: qHTS assay to test for compound auto fluorescence at 590 nm (red) in HEK293 cell free culture (AID 720683). The method in brief: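 Tox21 10K library compounds were pinned into cell-free DMEM with 10% FBS and fluorescence was read at excitation 540 nm. Activity is expressed as Rose Bengal sodium equivalency.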
Assay [15] can be described thus: qHTS assay to test for compound auto fluorescence at 590 nm (red) in HepG2 cell free culture (AID 720684). In outline:
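Red fluorescence (540 nm excitation, 590 nm emission) was measured after compound transfer into cell-free MEM supplemented with 10% FBS. Values are equivalencies against Rose Bengal sodium.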

The nature of assay [16]: qHTS assay to test for compound auto fluorescence at 460 nm (blue) in HepG2 cell free culture (AID 720685). In outline:
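Compound (23 nL) or DMSO pinned into cell-free MEM with 10% FBS; blue fluorescence read at 405/460 nm excitation/emission, expressed as auto-fluorescence equivalency to triamterene.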

The nature of assay [17]: qHTS assay to test for compound auto fluorescence at 535 nm (green) in HepG2 cell free culture (AID 720686).
Assay [18] in a line: qHTS assay to test for compound auto fluorescence at 460 nm (blue) in HepG2 cells (AID 720687). The method in brief:
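Cells (2,000/well in MEM with 10% FBS) attached overnight at 37 C, then were exposed to compound or DMSO for 1 hr at 37 C, 5% CO2. Fluorescence read at Ex/Em 405/460 nm, expressed as triamterene-equivalent signal.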

The target of assay [19] is Glucocorticoid receptor (Homo sapiens) (UniProt P04150). Put plainly: qHTS assay to identify small molecule agonists of the glucocorticoid receptor (GR) signaling pathway (AID 720691; active = well fitted activation curve with a large enough effect in the signal ratio in the repeat runs, not every such curve was filed as active; the % refers to the signal ratio). The method in brief:
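qHTS in GR-bla HeLa cells: 4 h settling at 37 C/5% CO2, 18 h compound incubation at 37 C, 2 h LiveBLAzer B/G FRET substrate at room temperature, fluorescence intensity measured.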

The target is the same in assay [20]. Put plainly: qHTS assay to identify small molecule antagonists of the glucocorticoid receptor (GR) signaling pathway (AID 720692; active = well fitted inhibition curve with a large enough effect in the signal ratio in the repeat runs, not every such curve was filed as active; the % refers to the signal ratio). The method in brief: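 Inhibition of glucocorticoid signalling is measured in HeLa cells with a GRE-controlled beta-lactamase reporter; cells are co-treated with compound and 5 nM dexamethasone (final) for 18 h before FRET substrate readout.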

Where “and” joins values, the source holds several entries; their conditions need not be identical. Identical values can stand only once. Inconclusive results are not listed. Calls of active or inactive are those of the source. Unless noted, calls come from the whole dose curve; as a rule, active = well fitted curve in the direction sought with a large enough effect in the repeat runs; inconclusive = weak or mixed curves; inactive = no such curve, though single readings can be large; an effect the other way counts as inactive or inconclusive.

Glucocorticoid receptor (Homo sapiens), sequence (P04150 whole entry, looked up): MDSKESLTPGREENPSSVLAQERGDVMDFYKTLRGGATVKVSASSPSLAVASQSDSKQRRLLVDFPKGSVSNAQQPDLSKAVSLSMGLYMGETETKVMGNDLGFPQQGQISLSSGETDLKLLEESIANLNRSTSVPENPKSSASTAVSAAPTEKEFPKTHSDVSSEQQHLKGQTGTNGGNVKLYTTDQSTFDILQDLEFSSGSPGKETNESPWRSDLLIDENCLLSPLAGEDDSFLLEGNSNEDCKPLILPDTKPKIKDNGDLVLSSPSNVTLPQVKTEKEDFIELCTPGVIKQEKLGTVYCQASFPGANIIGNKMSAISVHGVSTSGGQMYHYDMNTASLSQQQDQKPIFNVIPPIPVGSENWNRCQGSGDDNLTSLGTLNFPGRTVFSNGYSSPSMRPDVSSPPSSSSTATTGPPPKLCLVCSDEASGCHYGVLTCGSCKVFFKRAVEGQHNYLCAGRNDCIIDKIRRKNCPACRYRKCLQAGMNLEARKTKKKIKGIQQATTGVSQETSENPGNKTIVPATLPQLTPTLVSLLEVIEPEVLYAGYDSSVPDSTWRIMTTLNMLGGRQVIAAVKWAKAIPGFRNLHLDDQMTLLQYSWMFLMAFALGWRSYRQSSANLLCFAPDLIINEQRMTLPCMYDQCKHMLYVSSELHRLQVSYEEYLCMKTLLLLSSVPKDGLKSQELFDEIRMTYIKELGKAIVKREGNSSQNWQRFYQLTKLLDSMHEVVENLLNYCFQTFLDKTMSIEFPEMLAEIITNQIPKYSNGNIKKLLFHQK

Regarding `O=[N+]([O-])c1ccc([As](=O)(O)O)cc1`, the compound was classed as inactive in [1], in [2], in assay [3], in assay [4], in assay [7] and in assay [8]. Moreover, the call in assay [9], in assay [10], in assay [11], in assay [12], in assay [13] and in assay [14] was inactive. Moreover, the outcome in assay [15], in [16], in assay [17], in [18] and in [19] was inactive. Besides, the Potency entry in [5], in assay [6] and in assay [20] was “inactive” in each case.

For `Nc1ccc(Oc2ccc(N)cc2)cc1`, the compound was called inactive in [1], in [2], in [3], in assay [4], in assay [7] and in assay [8]. Besides, the compound was called inactive in [9], in [10], in [12], in [13], in assay [14] and in assay [16]. Besides, the compound was called inactive in assay [17], in assay [18] and in assay [19]. Also, the Potency entry in [5], in assay [6] and in assay [20] was “inactive” in each case.

In the case of `CCCCOC(=O)c1ccccc1C(=O)OCCCC`, the result in assay [1], in assay [2], in [3], in assay [4], in [7] and in assay [8] was inactive. Also, the outcome in assay [9], in assay [10], in assay [11], in [12], in assay [13] and in assay [14] was inactive. Moreover, the outcome in assay [16], in assay [17], in [18] and in assay [19] was inactive. Further, the Potency entry in assay [5] and in assay [6] was “inactive” throughout.

`Oc1ccccc1Cl`: the call in [1], in [2], in [3], in assay [4], in assay [7] and in [8] was inactive. The result in assay [9], in assay [10], in [11], in assay [12], in [13] and in [14] was inactive. For the same compound, the outcome in assay [15], in assay [16], in assay [17], in assay [18] and in assay [19] was inactive. The Potency entry in [5], in assay [6] and in assay [20] was “inactive” throughout.

For the compound `CCN(CC)CCO`, the compound was classed as inactive in assay [1], in [2], in assay [3], in assay [4], in [7] and in [9]. The result in assay [10], in assay [12], in assay [13], in assay [14], in [15] and in [16] was inactive. In addition, the compound was classed as inactive in [17], in assay [18] and in assay [19]. Moreover, the Potency entry in [5], in [6] and in assay [20] was “inactive” each time.

Take `CC1OC(C)OC(C)O1` (centres undefined): the outcome in assay [1], in [2], in assay [3], in assay [4], in [7] and in [9] was inactive. For the same compound, the compound was classed as inactive in assay [10], in assay [11], in [12], in [13], in assay [14] and in [15]. Further, the compound was classed as inactive in assay [16], in assay [17] and in assay [18]. Also, the Potency entry in assay [5] and in assay [6] was “inactive” throughout.

Turning to `CCCCN(CC)C(=O)SCCC`, the compound was classed as inactive in assay [1], in assay [2], in [3], in assay [4], in [7] and in assay [9]. Besides, the outcome in assay [10], in assay [11], in [12], in [13], in assay [14] and in assay [15] was inactive. The outcome in assay [16], in [17], in [18] and in [19] was inactive. For the same compound, the Potency result in assay [5], in assay [6] and in assay [20] was “inactive” in each case.

On to `O=C(NC(=O)c1c(F)cccc1F)Nc1cc(Cl)c(OC(F)(F)C(F)C(F)(F)F)cc1Cl` (centres undefined), for which the call in [1], in [2], in assay [3], in assay [4], in [7] and in assay [9] was inactive. Moreover, the call in [10], in assay [11], in assay [12], in assay [13], in [14] and in assay [15] was inactive. Besides, the outcome in [16], in assay [17], in assay [18] and in assay [19] was inactive. Besides, the Potency in assay [5] was 6.68 µM (active) and 7.7 µM (active); in assay [6], 5.31 µM (active) and 7.7 µM (active). In [20], the Potency result is “inactive”.
